Experimental data as given in PubChem BioAssay AID602233 (National Center for Advancing Translational Sciences (NCATS), 2012).
About 170 (0.045%) of roughly 380,000 compounds were called active. Where a call stands in place of a potency, no number is given. This is one part of a sample in which actives are shown more often than they occur. Calls come from the whole dose curve; as a rule, active = well fitted inhibition curve with a large enough effect; inconclusive = small, poorly fitted or top-dose-only effect; inactive = no such curve, though single readings can be large or run the other way.

Target: Phosphoglycerate kinase, glycosomal (Trypanosoma brucei brucei) (UniProt P07378)
Sequence (P07378 whole entry, looked up): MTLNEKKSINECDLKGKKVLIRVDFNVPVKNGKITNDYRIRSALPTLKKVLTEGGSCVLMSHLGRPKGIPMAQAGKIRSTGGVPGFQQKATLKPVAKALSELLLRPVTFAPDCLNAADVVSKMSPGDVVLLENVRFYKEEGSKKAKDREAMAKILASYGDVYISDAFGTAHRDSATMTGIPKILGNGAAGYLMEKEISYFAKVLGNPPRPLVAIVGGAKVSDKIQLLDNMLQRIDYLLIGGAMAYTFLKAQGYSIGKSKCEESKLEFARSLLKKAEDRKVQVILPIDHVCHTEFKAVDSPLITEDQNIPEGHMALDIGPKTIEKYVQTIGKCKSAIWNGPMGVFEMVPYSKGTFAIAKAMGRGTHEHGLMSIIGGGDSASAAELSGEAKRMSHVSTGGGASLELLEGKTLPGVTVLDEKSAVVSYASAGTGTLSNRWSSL
Assay: qHTS Assay to Find Inhibitors of Phosphoglycerate Kinase; note: nearly all actives have a fitted effect of over 60% in size
Conditions: PGK/GAPDH coupled, Kinase-Glo luminescence, 60 min; series mostly up to 57.5 µM
Outline: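 Recombinant glycosomal PGK reaction used 1,3-bisphosphoglycerate generated in-well by GAPDH (100nM final) in 100mM TEA pH 7.6, 5mM MgCl2, 0.01% Tween-20. After 60 minutes at room temperature, ATP was read by Kinase-Glo Plus luminescence end-point.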
Potency is the fitted concentration of half-maximal effect.

Row | SMILES | Potency
1 | Cc1ccc(-c2onc(C)c2C)cc1S(=O)(=O)Nc1ccccn1 | inactive
2 | O=C(NCc1ccc(Cl)cc1)c1ccc2c(c1)nnn2C1CCCC1 | inactive
3 | NS(=O)(=O)c1ccc(NC(=O)C(=O)Nc2ccc3nc4n(c(=O)c3c2)CCCCC4)cc1 | inactive
4 | Nc1ccc2nc3c(=O)[nH]c(=S)[nH]c3nc2c1 | 2.51 µM (active)
5 | Cc1c(C)n(Cc2ccc(Cl)cc2)c2ccc(C(=O)NCCc3ccc(S(N)(=O)=O)cc3)cc12 | inactive
6 | CCc1ccc(NC(=O)CCCc2nnc3n(CCCOC)c(=O)c4sccc4n23)cc1 | inactive
7 | COc1ccc(CCNc2ncnc3onc(-c4ccc(Cl)cc4)c23)c(OC)c1 | inactive
8 | COc1ccc2c(c1)C=C(C(=O)NCc1cc(Br)ccc1OC)CO2 | inactive
9 | CC(=O)c1ccc(NC(c2ccc(F)cc2)c2nnc(-c3ccccc3)o2)cc1 (centres undefined) | inactive
10 | COc1ccccc1CNC(=O)NCc1noc2ccc(C)cc12 | inactive
11 | CCc1cnc2c(c1SCC(=O)N1CCC(C)CC1)c(=O)n(C)c(=O)n2C | inactive
12 | COc1cccc(NC(=O)c2ccc3nc(CCc4ccccc4)oc3c2)c1 | inactive
13 | O=C(CSc1nc2ccccc2nc1Cc1ccccc1)N1CCCCC1 | inactive
14 | Fc1ccc(-c2nn(-c3ccccc3Cl)c3c2cnc2ccccc23)cc1 | inactive
15 | COc1ccc(CCNS(=O)(=O)c2cc(-c3cc(C)no3)ccc2C)cc1OC | inactive
16 | COc1ccc(-n2c(SCC(N)=O)nc3c(oc4ccccc43)c2=O)cc1 | inactive
17 | Cc1ccc(OCCSc2nc(-c3cccs3)nc3cc(=O)[nH]n23)cc1Cl | inactive
18 | Cc1nn(C(=O)c2c(F)cccc2F)c(C)c1S(=O)(=O)N1CCOCC1 | inactive
19 | Oc1ccccc1-c1nc2ccc(Cl)cn2c1Nc1ccc2c(c1)OCCO2 | inactive
20 | Cc1c(CC(=O)N2CCN(C(=O)C3COc4ccccc4O3)CC2)c(=O)oc2c(O)c(O)ccc12 (centres undefined) | 8.91 µM (active)
21 | COC(=O)c1ccccc1NC(=O)c1cc(-c2ccccc2O)no1 | inactive
22 | CSc1ccc(NC(=O)Cn2nnnc2-c2ccccc2F)cc1 | inactive
23 | CC(C)(C)OC(=O)N1CCC(c2c(C(=O)Nc3ccc4c(c3)OCO4)cnn2-c2ccccc2)CC1 | inactive
24 | O=C(CC(c1cccs1)N1Cc2ccccc2C1=O)Nc1ccc(F)c(F)c1 (centres undefined) | inactive

Row | SMILES | Potency
25 | Cc1ccccc1CNC(=O)C(=O)NCC(c1cccs1)S(=O)(=O)c1cccs1 (centres undefined) | inactive
26 | CCOc1ccc(OCC)c(NC(=O)CN(c2ccc(C)cc2)S(=O)(=O)c2c(C)n[nH]c2C)c1 | inactive
27 | CCOc1cccc(NC(=O)CSc2ncc(-c3ccc(Cl)cc3)[nH]2)c1 | inactive
28 | O=C(NCc1ccc2c(c1)CCN2C(=O)c1ccccc1)c1ccccc1 | inactive
29 | Cc1cccc(N2CCN(c3c(CN4CCCC4)c(=O)oc4ccccc34)CC2)c1C | inactive
30 | Cn1c(=O)c2c(SCC(=O)N3CCc4ccccc43)nc(-c3ccc(Cl)cc3)nc2n(C)c1=O | inactive
31 | Cc1ccc(CCNC(=O)c2nnc(Cc3cccc(F)c3)o2)cc1 | inactive
32 | Cc1ccccc1CSc1nc(-c2ccccc2)nc2c1Cc1c(CO)cnc(C)c1O2 | inactive
33 | CC(=O)c1ccc(NC(=O)c2nc(-c3ccc(C)cc3)n3c2CCCCC3)cc1 | inactive
34 | COc1ccc(Cn2ccc3nc(C)c(C(=O)Nc4ccc(C)c(F)c4)cc3c2=O)cc1 | inactive
35 | CCOc1ccc(NC(=O)c2c(NC(=O)Cc3ccccc3)sc3c2CCCCC3)cc1 | inactive
36 | CCCSc1nc2sc3c(c2c(=O)n1-c1cccc(Br)c1)CC(C)(C)OC3 | inactive
37 | COc1cccc(N2CCN(S(=O)(=O)c3cc(Br)cc4c3N(C(=O)C3CC3)CC4)CC2)c1 | inactive
38 | CCOc1ccccc1NC(=O)c1ccc2c(c1)CCN2S(=O)(=O)c1ccc(C)cc1 | inactive
39 | COc1ccc(C2C(=O)N(C3CCCCCC3)CC(=O)N2CCc2ccc(Cl)cc2)cc1OC (centres undefined) | inactive
40 | Cc1ccc(C(=O)N2c3ncnn3C3(CCCCC3)[C@@H]3CCCC[C@@H]32)cc1 | inactive
41 | CCN(CC)S(=O)(=O)c1nnc(NC(=O)COc2ccccc2Cl)s1 | inactive
42 | CCOc1ccc(CCNC(=O)c2c(C)oc3ncn(C)c(=O)c23)cc1 | inactive
43 | COc1ccc(C(=O)N2CCC(c3nc4ccccc4o3)CC2)cc1 | inactive
44 | Cc1oc2ccc(O)c(CN3CCC(C)CC3)c2c1C(=O)Nc1ccccc1 | inactive
45 | COc1cc(NS(=O)(=O)c2ccc3c(c2)OCC(C(=O)N2CCCC2)O3)cc(OC)c1 (centres undefined) | inactive
46 | CCCN(CCC)CCNC(=O)c1ccc2c(c1)NC(=O)C(CS(=O)(=O)Cc1cccc(Br)c1)N2 (centres undefined) | inactive
47 | NC(=O)[C@H]1CC2(CC(c3cccc(NC(=O)[C@H]4CCC(=O)N4)c3)=NO2)CN1C(=O)c1ccccc1C(=O)c1ccccc1 (some centres undefined) | inactive
48 | O=C(c1cnn(-c2ccc(F)cc2)c1-n1cccc1)N1CCN(c2ccc(F)cc2)CC1 | inactive

Row | SMILES | Potency
49 | COC(=O)c1ccc(Cn2c(SCC(=O)N(C)c3ccccc3)nc3ccccc32)cc1 | inactive
50 | Cc1nn2c(=O)cc(COC(=O)c3cccc(NC(=O)COc4ccccc4Cl)c3)nc2s1 | inactive
51 | COc1ccc(-n2c(=O)c3sc4ccccc4c3n(CC(=O)Nc3cccc(C)c3)c2=O)cc1 | inactive
52 | CC(C)(C)c1ccc(OCC(=O)N2CCC(c3nc4ccccc4s3)CC2)cc1 | inactive
53 | CCn1c2ccccc2c2nnc(SCC(=O)O)nc21 | inactive
54 | COc1ccc(C2=CC(c3ccccc3Cl)n3nc(-c4ccc(Cl)cc4)nc3N2)cc1 (centres undefined) | inactive
55 | CCOc1ccc(C2CC(=O)c3c([nH]c(C(=O)OCc4ccccc4)c3C)C2)cc1 (centres undefined) | inactive
56 | CCOC(=O)c1oc2ccc(S(=O)(=O)n3nc(-c4ccccc4OC)cc3N)cc2c1C | inactive
57 | CCn1cc2nc(SCc3cccc(F)c3)n(CCc3ccccc3)c(=O)c2n1 | inactive
58 | Cc1ccc(NC(=O)c2oc3ccc(S(=O)(=O)N4CCCCC4)cc3c2C)cc1Cl | inactive
59 | CCc1cccc(NC(=O)CN(c2ccc(C)c(C)c2)S(=O)(=O)c2ccsc2C(=O)OC)c1 | inactive
60 | O=C(NCc1cccnc1)C(=O)NCC(c1cccnc1)N1CCN(c2ccccc2)CC1 (centres undefined) | inactive
61 | Cc1nc2ccccn2c(=O)c1NC(=O)c1c(F)cccc1F | inactive
62 | O=C(CCn1c(=O)c2ccccc2n(Cc2ccc(Cl)cc2)c1=O)NCc1ccc2c(c1)OCO2 | inactive
63 | O=C(COc1ccc(Cl)cc1)Nc1ccc(-c2nc3cc(Cl)ccc3o2)c(O)c1 | inactive
64 | O=C(Cn1c(=O)n(Cc2cccs2)c(=O)c2cccnc21)Nc1ccc(F)cc1 | inactive
65 | COc1ccc(Cn2c(=O)c3oc4ccccc4c3n(CC(=O)Nc3ccc(F)cc3F)c2=O)cc1 | inactive
66 | Cc1cc(C)cc(NC(=O)CSc2oc(-c3ccccc3)nc2S(=O)(=O)c2ccc(Cl)cc2)c1 | inactive
67 | Cc1ccc(CN2C(=O)SC(Nc3ccccc3)C2=O)cc1 (centres undefined) | inactive
68 | CC1=Nc2cc(C(=O)NCc3ccc(C)cc3)ccc2Sc2ccc(Cl)cc21 | inactive
69 | Cc1oc(-c2ccccc2F)nc1CN1CCC(C(=O)NCCc2ccc(Cl)cc2)CC1 | inactive
70 | O=C(OCc1cc(=O)n2nc(C3CC3)sc2n1)c1ccccc1Cl | inactive
71 | Cc1ccc(C2CCN(C(=O)c3cnn(-c4ccccc4Cl)c3C3CCN(C(=O)OC(C)(C)C)CC3)C2)cc1 (centres undefined) | inactive
72 | Cc1ccc(-n2ncc3c(NCCCn4ccnc4)ncnc32)cc1Cl | inactive

Row | SMILES | Potency
73 | CCOc1ccccc1NC(=O)Cn1c2ncccc2c(=O)n1-c1ccc(C)c(C)c1 | inactive
74 | CN(Cc1ccccc1)c1ncnc2onc(-c3ccc(F)cc3)c12 | inactive
75 | COc1ccc(OC)c2sc(N3CCN(C(=O)C4COc5ccccc5O4)CC3)nc12 (centres undefined) | inactive
76 | C=C(C)C(=O)Nc1cccc(C2=NOC3(C2)C[C@H](C(N)=O)N(C(=O)C(c2ccccc2)c2ccccc2)C3)c1 (some centres undefined) | 7.94 µM (active)
77 | Cc1sc(C2C(C#N)=C(N)N(c3cccc(Cl)c3)C3=C2C(=O)CCC3)cc1CN1CCOCC1 (centres undefined) | inactive
78 | COc1cccc(NC(=O)N(Cc2cn(C)c3ccccc23)C2CCCCCC2)c1 | inactive
79 | CC(=O)N1CCCc2cc(S(=O)(=O)N3CCC(C(=O)NCc4ccc(F)cc4)CC3)ccc21 | inactive
80 | CCc1ccccc1NC(=O)c1cnn(-c2ccc(F)cc2)c1C1CCNCC1 | inactive
81 | Cc1c(C(=O)N(C)C)sc2c1c(=O)n(-c1ccc(F)cc1)c(=O)n2CC(=O)N(C)c1ccccc1 | inactive
82 | CCCCCn1c(CCCNC(=O)c2ccccc2OC)nc2ccccc21 | inactive
83 | COc1cc(CNC(=O)c2cc3n(n2)CCCN(Cc2cccc(F)c2)C3=O)cc(OC)c1OC | inactive
84 | O=C(CC1C(=O)N(c2ccccc2)C(=O)N1CCc1cccs1)Nc1ccc(F)cc1 (centres undefined) | inactive
85 | COC(=O)c1ccccc1NC(=O)C(Cc1ccccc1)N1Cc2ccccc2C1=O (centres undefined) | inactive
86 | CCOC(=O)C(Cc1ccccc1)NC(=O)CCc1c(C)nc2c(c(C)nn2-c2ccc(C)c(C)c2)c1C (centres undefined) | inactive
87 | C/C=C(\C)C(=O)N1CC2(CC(c3cccc(NC(=O)CCCCC)c3)=NO2)C[C@@H]1C(N)=O (some centres undefined) | inactive
88 | CCc1ccc(NC(=O)CN2CCSc3ccc(S(=O)(=O)N4CCCC4)cc32)cc1 | inactive
89 | COc1ccc(CNC(=O)COCc2cc(-c3cccs3)on2)cc1OC | inactive
90 | CC1=C(c2ccc(Cl)cc2)S(=O)(=O)N=C1N1CCN(c2cc(C)ccc2C)CC1 | inactive
91 | CCc1nnc(SCC(=O)Nc2cc(OC)ccc2OC)nc1CC | inactive
92 | COc1ccccc1-c1noc(CSc2nnc(-c3ccccc3)n2-c2ccc(C)c(C)c2)n1 | inactive
93 | O=C(Nc1nnc(C2CC(=O)N(c3ccc(Cl)cc3)C2)s1)c1ccco1 (centres undefined) | inactive
94 | COc1ccc(CCNC(=O)c2cn(C)c3ccc(S(=O)(=O)N(C)C4CCCCC4)cc3c2=O)cc1OC | inactive
